# Only a selection was taken, and hits are over-represented in it overall.
# Cycloheximide cs: counter-screen for Shiga toxin inhibitors: cycloheximide protein synthesis inhibition. cell reporter, cycloheximide protein synthesis inhibition counterscreen. max response, %. 300,000 tested, 12% active. AID 2314; in the data active = max response mostly above about 13%, no sharp cut-off; inactive = mostly below about 14%; also: read at 38.3 µM for the half of the compounds with a filed dose; 0% is about no effect
# LASV entry inh: Lassa virus entry inhibition; Lassa virus pseudotype entry inhibition, cell reporter; Potency, µM (series often up to 37.9 µM), for the others: top-dose activity change, negative = inhibition, hits mostly inhibitors; 300,000 tested, 1.2% active; AID 540256; calls by dose curve; tested in HEK293 cells; also: potency is read from the fitted curve at half-maximal effect; % is scaled to controls: 0 for no effect and ±100 for the full control effect; nearly all actives have a fitted effect of over 50% in size
# Shiga inhibitor: inhibitors of Shiga toxin in Vero cells | inhibition, % at 38.7 µM | AID 2315 | 290,000 tested, 9.2% active | Vero cells, Shiga toxin protein synthesis inhibition reporter; in the data active = inhibition mostly above about 28%, no sharp cut-off; inactive = mostly below about 43%; also: 0% is about no effect
# VACV Venus inh: vaccinia inhibition (Venus reporter); Vaccinia virus Venus reporter expression, fluorescence; Potency, µM (highest dose often 36.5 µM), without a hit: top-dose activity change, negative = inhibition, usual class: inhibitors; 330,000 tested, 0.46% active; calls by dose curve; tested in A549 cells; also: potency is read from the fitted curve at half-maximal effect; % is scaled to controls: 0 for no effect and ±100 for the full control effect; nearly all actives have a fitted effect of over 30% in size
# Marburg entry inh: blocks Marburg virus binding to or entry into cells. Marburg virus pseudotyped entry inhibition, cell reporter. Potency, µM (series often up to 37.8 µM), inactives show at the top dose activity change, negative = inhibition, actives largely listed as inhibitors. 300,000 tested, 1.8% active; calls by dose curve; tested in HEK293 cells; also: potency is read from the fitted curve at half-maximal effect; % is scaled to controls: 0 for no effect and ±100 for the full control effect
# Vaccinia mCherry: inhibitors of vaccinia virus infection (mCherry reporter signal). 310,000 tested, 0.63% active. Vaccinia virus mCherry reporter infection, fluorescence. Potency, µM (series often up to 36.5 µM), for inactives: at the highest dose activity change, negative = inhibition, actives largely listed as inhibitors. AID 720579; calls by dose curve; tested in A549 cells; also: potency is read from the fitted curve at half-maximal effect; % is scaled to controls: 0 for no effect and ±100 for the full control effect; nearly all actives have a fitted effect of over 35% in size
# * hit, by the source's call; i = inactive; ? = inconclusive; / = no result shown; + = active, no number; [ ] = remark or other dose.
SMILES,Cycloheximide cs,LASV entry inh,Shiga inhibitor,VACV Venus inh,Marburg entry inh,Vaccinia mCherry
CN(C)CCCn1c(SCC(=O)N2c3ccccc3Sc3ccccc32)nc2ccccc2c1=O,-9,?,-29,14µM*,?,?
CC1CCN(CCCn2c(SCC(=O)Nc3ccccc3Cl)nc3ccccc3c2=O)CC1,-10,6.3µM*,-20,-17%,?,-11%
CC(C)(C)n1ncc2c(=O)n(CC(=O)NCCc3ccccc3)cnc21,21*,27%,61*,-4%,10%,-17%
Cc1cc(C(=O)NN=C(Cc2ccccc2)Cc2ccccc2)c(C)o1,29*,1%,84*,-6%,15%,i
COCCN1C(=O)NC(c2ccc(Br)cc2)C(C(C)=O)=C1C (stereo not drawn),/,/,/,/,63%[14.2 µM],/
CNC(=O)/C(=N\O)c1ccccc1,15,/,45*,/,0%,/
CC(C)C(=O)Nc1ccc(Oc2ccc3c(c2)C(=O)NC3=O)cc1,1,23%,12,-14%,19%,i
Cc1ccc(CNc2ncnc3[nH]ncc23)o1,/,/,/,-19%,/,-2%
CCOC(=O)c1ccc(NC(=O)CSc2nnc(CNC(=O)c3ccco3)o2)cc1,-2,23%[46.1 µM],13,-1%,1%[46.1 µM],i
COc1ccc(CNC(=O)C2CCN(Cc3nc(-c4ccc(OC)c(OC)c4)oc3C)CC2)cc1,/,18%[46.1 µM],/,2%,17%[46.1 µM],-7%
Cc1noc(C)c1S(=O)(=O)N(CC(=O)Nc1ccc2c(c1)OCO2)c1ccc(C(C)C)cc1,-4,/,-3,-4%,/,i
CCOC(=O)N/N=C/c1c[nH]c2ccccc12,9,/,32,/,/,/
Nc1ncnc2c1ncn2[C@@H]1O[C@H](C(=O)NC2CC2)[C@@H](O)[C@H]1O,/,/,/,-2%,/,-12%
Cc1cc(NC(=O)CSc2ncc(C(=O)Nc3ccc(F)cc3)c(=O)n2C)no1,/,4%[46.1 µM],/,-11%,/,i
CC(C)(C)c1ccc(Cn2c(=O)cnc3ccccc32)cc1,38*,10µM*,90*,-25%,?,?
Cc1ccccc1OCCSc1nc2ccc(NC(=O)c3cccs3)cc2s1,/,10%[46.1 µM],/,-23%,-9%[46.1 µM],-16%
Cc1ccc(S(=O)(=O)NCCc2nnc3ccc(SCc4ccccc4F)nn23)cc1,/,?,/,-13%,/,-14%
FC(F)(F)c1cnc(N2CCCN(C(=S)Nc3ccccc3)CC2)c(Cl)c1,1,?,19,-6%[7.34 µM],?,?
COc1ccc(OCc2cc(C(=O)NCC3CCOCC3)no2)c(Cl)c1,51*,/,54*,/,/,/
COc1ccc2c(c1)CCC/C2=N\NC(=O)c1ccoc1C,86*,?,+,-4%,?,i
CC(=O)c1ccc(NC(=O)C2CCN(c3nnc(C)c4c(C)n(-c5ccccc5)nc34)CC2)cc1,/,23%[46.1 µM],/,?,/,-24%
COc1ccc(C(=O)Nc2ccc(C(=O)Nc3cccnc3)cc2)cc1,-2,?,/,-21%,?,i
CCn1cc(Br)c(C(=O)Nc2ccc(C(=O)OC(C)C)cc2)n1,36,/,55,/,3%,/
CN(C)C(=O)N(CCCN1CCOCC1)Cc1cccc2ccccc12,-1,5%,-13,-10%,8%,i
CCN(CC)c1ccc2cc(NC(=O)CCC(=O)O)c(=O)oc2c1,-6,?,-19,-8%,1.8µM*,-9%
SMILES,Cycloheximide cs,LASV entry inh,Shiga inhibitor,VACV Venus inh,Marburg entry inh,Vaccinia mCherry
Clc1ccc(-c2nc3ccccc3n2OCc2ccccc2)cc1,-2,8%,-4,/,-7%,/
COc1ccccc1-n1c(O)c(C=NCc2ccc3c(c2)OCO3)c(=O)[nH]c1=O,-2,?,-13,-18%,-12%,i
COc1ccc(C(=O)c2c(C(F)(F)F)oc3c2C(=O)c2ccccc2C3=O)cc1OC,10,2.5µM*,3,5.6µM*,2.8µM*,/
CCC(C(=O)Nc1ccc2c(c1)OCCO2)n1nnc2ccccc2c1=O (stereo not drawn),59*,/,66*,/,/,/
N#Cc1sc2nc3c(cc2c1N)CCCC3,23*,-1%,27,-20%,?,-7%
Oc1ccccc1C1C=C(c2ccc3c(c2)OCO3)NC(c2cccc(Br)c2)N1 (stereo not drawn),28*,/,93*,/,/,/
CC(C)c1ccc2c(c1)CCC1C(C)(CN)CCCC21C (stereo not drawn),-4,?,21,?,10µM*,?
COC(=O)N[C@H](CC(C)=O)c1cccc(F)c1,/,/,/,/,-7%[14.2 µM],/
O=C(CSc1nnc2ccc(-c3ccccn3)nn12)N1CCCC1,/,/,/,-5%,/,-12%
O=C(CCCc1ccccc1)NCCC1=CCCCC1,27*,10%,20,8%,6%[14.2 µM],-1%
O=C(NC1CCCCCC1)C(=S)NC1CCCCC1,10,?,18,-3%,-5%[46.1 µM],i
CC1CCCCC1NC(=O)Cn1cccc1C(=O)c1ccccc1 (stereo not drawn),15*,1%[46.1 µM],25,-5%,-6%[46.1 µM],-28%
CCN(CC)S(=O)(=O)c1ccc(NCC2COc3ccccc3O2)c([N+](=O)[O-])c1 (stereo not drawn),20*,?,21,-25%,?,i
O=C(NCCN1C(=O)C2C3C=CC(C3)C2C1=O)Nc1ccccc1 (stereo not drawn),20,/,9,/,/,/
COc1ccc(NC(=O)c2c([N+](=O)[O-])c(C(C)(C)C)nn2C)cc1,-2,6%[46.1 µM],5,-11%,-14%[46.1 µM],-3%
Cc1ccc(C(=O)Nc2cccc(C(=O)N/N=C/c3ccc(F)cc3)c2)cc1,27*,-18%[46.1 µM],58*,-2%,-15%[46.1 µM],i
C/C(=N\NC(=O)c1ccc(Br)cc1)c1ccccc1,55*,?,113*,?,?,-3%[1.46 µM]
CCCc1cc(=O)[nH]c(SCCc2ccccc2)n1,12*,/,30,/,/,/
CC1CCCCN1C(=O)CSc1nnc(-c2ccccc2O)o1 (stereo not drawn),21*,?,56*,-6%,?,?
CSc1ccc(-c2nnn(Cc3ccc(C)cc3)n2)cc1,21*,-23%,24,-4%,?,-16%[1.46 µM]
COc1cccc(-c2ccnc(-n3ncc(C(=O)NCc4cccnc4)c3C3CC3)n2)c1,/,/,/,-3%,/,-17%
O=C(N/N=C/c1ccc(Br)s1)c1cccnc1,26*,12%,42*,0%,3%,8%
Cn1c(CN2CCOCC2)nc2cc(NC(=O)c3ccc(F)cc3)ccc21,17*,-5%,54*,-15%,-21%,-4%
CC(=O)c1cnc(Nc2cccc(Cl)c2Cl)s1,37*,/,81*,-17%,8%[46.1 µM],?
Cc1cc(-c2ccc(C)c(S(=O)(=O)NCc3cccs3)c2)on1,/,-28%[46.1 µM],/,-26%,/,-26%
O=C(Nc1ccccc1)C(Cl)C(=O)c1ccccc1 (stereo not drawn),36*,/,/,/,/,/
CCc1nn2c(=O)c(S(=O)(=O)Nc3ccc(OC)c(Cl)c3)c(C)nc2s1,/,17%[46.1 µM],/,-5%,?,-4%
Nc1ccc(C(=O)N/N=C2\CCCc3c2[nH]c2ccccc32)cc1,25*,-1%,26,/,11%,/
